PubChem BioAssay AID720551 (National Center for Advancing Translational Sciences (NCATS), 2013)
Out of some 340,000 compounds screened, about 1,300 (0.38%) were called active. Many of the other results were omitted from the sample, so actives are more common in it than they were. A number with no mark means an inactive call.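 How the source made its calls: active means maximum activity change below -70%; inconclusive means maximum activity change between -70% and -50%; inactive means maximum activity change above -50%.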

Molecular target: Voltage-gated inwardly rectifying potassium channel KCNH2 (Homo sapiens) (UniProt Q12809)
Sequence (Q12809 whole entry, looked up): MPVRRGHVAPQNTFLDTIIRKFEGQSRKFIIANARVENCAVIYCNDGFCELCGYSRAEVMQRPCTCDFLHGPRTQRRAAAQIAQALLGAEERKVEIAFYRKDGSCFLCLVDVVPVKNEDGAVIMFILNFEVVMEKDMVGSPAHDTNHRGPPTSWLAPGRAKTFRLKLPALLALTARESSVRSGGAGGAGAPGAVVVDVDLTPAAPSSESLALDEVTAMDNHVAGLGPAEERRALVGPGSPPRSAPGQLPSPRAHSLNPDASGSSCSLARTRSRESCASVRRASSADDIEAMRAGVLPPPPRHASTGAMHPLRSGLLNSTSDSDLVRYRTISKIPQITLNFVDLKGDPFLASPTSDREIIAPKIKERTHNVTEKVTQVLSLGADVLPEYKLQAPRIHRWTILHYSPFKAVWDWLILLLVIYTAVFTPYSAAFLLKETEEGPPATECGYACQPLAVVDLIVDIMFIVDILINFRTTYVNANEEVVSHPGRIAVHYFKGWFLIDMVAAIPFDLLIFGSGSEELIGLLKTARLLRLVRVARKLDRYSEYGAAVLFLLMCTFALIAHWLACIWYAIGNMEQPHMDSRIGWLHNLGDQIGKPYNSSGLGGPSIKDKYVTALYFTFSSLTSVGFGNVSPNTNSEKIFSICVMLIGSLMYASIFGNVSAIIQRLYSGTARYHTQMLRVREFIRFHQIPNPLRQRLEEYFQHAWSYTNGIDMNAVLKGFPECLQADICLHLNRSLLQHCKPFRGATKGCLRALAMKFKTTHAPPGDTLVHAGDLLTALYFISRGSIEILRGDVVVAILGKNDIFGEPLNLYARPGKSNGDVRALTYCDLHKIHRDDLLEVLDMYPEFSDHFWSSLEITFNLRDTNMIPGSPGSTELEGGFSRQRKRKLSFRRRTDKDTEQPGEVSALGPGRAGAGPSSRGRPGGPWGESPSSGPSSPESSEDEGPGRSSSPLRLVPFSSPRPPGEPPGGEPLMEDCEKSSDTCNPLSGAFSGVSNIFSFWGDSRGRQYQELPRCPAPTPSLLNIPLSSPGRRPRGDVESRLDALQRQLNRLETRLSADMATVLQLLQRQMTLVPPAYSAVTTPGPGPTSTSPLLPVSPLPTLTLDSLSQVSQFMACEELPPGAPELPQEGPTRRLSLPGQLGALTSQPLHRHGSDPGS
Assay: qHTS for Inhibitors of KCHN2 3.1: Wildtype qHTS
Details: U2OS, BacMam KCNH2, thallium flux FluxOr; at 1.84 µM; hits give low values
How it was run: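 U2OS cells were transduced with wild-type KCNH2 virus (2.03 x 10^8 / mL) for 4 h at room temperature, then cultured overnight at 37 C. Thallium flux was read with FluxOr dye. Rate constants were normalized to DMSO controls.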
On the % scale 0 is the no-effect control and ±100 the full control effect.

| SMILES | activity change |
| --- | --- |
| O=C(CCCN1CCc2[nH]c3ccc(F)cc3c2C1)c1ccc(F)cc1 | -94.7% (active) |
| CC(C)CC(=O)NC(=S)Nc1cc(C(=O)O)ccc1Cl | -19.3% |
| Cc1cc(C)c(S(=O)(=O)NCCCN2CCOCC2)cc1Br | 12.5% |
| COCCCNc1nc2c(-c3cccc(C)c3)nnn2c2ccc(Cl)cc12 | -86% (active) |
| Cc1cccc(C(=O)NC2CCN(CC(=O)Nc3cccc(Cl)c3)CC2)c1 | 47.4% |
| Cc1ccccc1Nc1nc(N)nc(CN2CCN(c3ccccn3)CC2)n1 | 15.1% |
| COc1ccc(CN2CCC(c3nc4ccc(Cl)cc4[nH]3)CC2)cc1 | -96.7% (active) |
| COc1ccc(CCNC(=O)CN2C(=O)CCSc3ccccc32)c(OC)c1 | -169% (active) |
| CN(C)/C=C(/C(=O)c1ccc(Cl)cc1)S(=O)(=O)c1ccccc1 | 0.0109% |
| O=C(CN1CCN(C/C=C/c2ccccc2)CC1)Nc1ccc(F)cc1F | -155% (active) |
| CCC(c1nnnn1Cc1ccco1)N(Cc1cc2cc(OC)ccc2[nH]c1=O)C1CCCCC1 (stereo not drawn) | 0.509% |
| COc1ccc(CC(NC(C)=O)C(=O)NC2CCN(C(=O)Nc3ccc(C#N)cc3)CC2)cc1OC (stereo not drawn) | 6.09% |
| COc1cc(OC)cc(C(=O)NCC(=O)N2CCCCCCC2)c1 | 8.95% |
| CCOC(=O)C1CCN(C(=O)Nc2cccc(OC)c2)CC1 | -8.37% |
| O=C(NCCOc1ccccc1)N1[C@H]2CC[C@@H]1C=C(c1ccc(F)cc1OCc1ccccc1)C2 | 2.38% |
| COc1ccc(NC(=O)C[C@H]2C(=O)N(CCc3ccccc3)C[C@@H]2C)cc1 | -25.6% |
| CCc1ccccc1NC(=O)CN1CCN(C(=O)c2cc(C3CC3)nn2-c2ccccc2)CC1 | 4.86% |
| O=C1CC[C@H](O)CCN1[C@H](CSc1ccc(Br)cc1)Cc1ccccc1 | 0.842% |
| CCCn1nnc(NC(=O)COc2ccc(CC)cc2)n1 | 4.88% |
| CC(CN1CCC(n2nccc2NC(=O)C2CCCC2)CC1)c1ccccc1 (stereo not drawn) | 15.8% |
| Fc1ccc2[nH]c3c(N4CCN(Cc5ccc6c(c5)OCO6)CC4)ncnc3c2c1 | 22.8% |
| COCC1CCCCN1C(=O)c1cc(COc2ccc(C)c(C)c2)on1 (stereo not drawn) | -11.8% |

| SMILES | activity change |
| --- | --- |
| O=C(CSc1nnc(-c2cccnc2)n1Cc1ccco1)c1ccc(Cl)c(Cl)c1 | 1.21% |
| CC1CN(C(=O)CCC(=O)NC2CCN(Cc3ccccc3)CC2)c2ccccc2O1 (stereo not drawn) | 16.1% |
| CC(Sc1nnc(CNC(=O)c2ccccc2F)n1C)C(=O)Nc1nccs1 (stereo not drawn) | -161% (active) |
| CCc1ccc2ncc(C(=O)c3ccccc3)c(N3CCOCC3)c2c1 | 5.15% |
| COc1ccc(CN2C[C@H]3CON(C)[C@H]3C[C@H]2c2ccc(-c3cccc(F)c3)cc2)cc1 | -20.5% |
| O=C(OCC(=O)N1CCCCCC1)c1cccc(Cl)c1Cl | 0.263% |
| O=C(Nc1ccc(Br)cc1)C1CCC(=O)N1Cc1ccccc1Cl (stereo not drawn) | -94.2% (active) |
| CSc1ncnc2c1ncn2CCCNCc1cccs1 | 6.63% |
| CCOc1ccc(CCNC(=O)COC(=O)c2ccc(C)c(S(=O)(=O)N3CCOCC3)c2)cc1OCC | -0.902% |
| COc1ccc([C@H]2N[C@]3(CCCN(CC4CCCCC4)C3=O)[C@H]3C(=O)N(C)C(=O)[C@@H]23)cc1 | 14.1% |
| O=C(COC(=O)Cc1ccc(Cl)cc1Cl)NCc1ccco1 | 5.01% |
| Cc1cccc2sc(N(CCCN(C)C)C(=O)CCS(=O)(=O)c3ccccc3)nc12 | 3.42% |
| O=C1CN(C(=O)COC(=O)c2cnc(Cl)c(Cl)c2)c2ccccc2N1 | 8.42% |
| OC(COc1ccc(CN2CCSCC2)cc1)CN1CCCCC1 (stereo not drawn) | -2.59% |
| c1ccc(C2c3[nH]c4ccccc4c3CCN2Cc2cccn2-c2cccnc2)nc1 (stereo not drawn) | 5.67% |
| COc1ccc(C(=O)NC2CC2)cc1OC1CCN(Cc2ccc(SC)cc2)CC1 | -117% (active) |
| Cc1ccc(OCC(=O)Nc2ccccc2C(=O)NC2CC2)cc1 | 36.5% |
| NC1=CC(=O)C(=O)c2cccnc21 | -14.1% |
| CCC(Oc1ccccc1)C(=O)OCC(=O)Nc1c(C)nn(-c2ccccc2)c1C (stereo not drawn) | 0.17% |
| Cc1nc2nc[nH]n2c(=O)c1NC(=O)c1cccc(OCC(C)C)c1 | -180% (active) |
| CN(C)C(CNC(=O)c1cc(Br)c(Br)s1)c1ccco1 (stereo not drawn) | 6.08% |
| O=C(CN1CCCC1)Nc1sc2c(c1C(=O)Nc1ccccc1)CCCC2 | -93.7% (active) |

| SMILES | activity change |
| --- | --- |
| COC(=O)c1ccc(OC(=O)c2cnccn2)cc1 | -0.0992% |
| O=C(CCN1C(=O)c2ccccc2C1=O)Nc1cccc(F)c1 | 5.88% |
| C/C(COc1ccccc1)=N\NC(=O)c1nnn(-c2nonc2N)c1-c1ccc(C)cc1 | 4.6% |
| c1ccc(Cn2nnc3c(NCC4CC4)ncnc32)cc1 | -10.7% |
| Cc1ccc(-c2ccc(CN3C(C(C)C)C(=O)N(Cc4cn(CCC5OCCO5)nn4)CCS3(=O)=O)cc2)cc1 (stereo not drawn) | -23.7% |
| Cc1cccc(C(=O)C(O)(c2ccccc2)C2CCCCC2=O)c1 (stereo not drawn) | 8.63% |
| CCOCCCN(C)C1CCN(C(=O)c2oc3ccccc3c2NC(=O)Cc2cccc([N+](=O)[O-])c2)CC1 | -97.4% (active) |
| COc1ccc(NC(=O)N2CCCC2C(=O)NCc2ccccc2Cl)cc1 (stereo not drawn) | -3.26% |
| CC(C)CC1C(=O)N(Cc2cn(Cc3ccco3)nn2)CCS(=O)(=O)N1Cc1ccc(-c2ccc(Cl)c(Cl)c2)cc1 (stereo not drawn) | -32.9% |
| O=C(NCc1ccccc1)C1CNCC(C(=O)NCc2ccccc2)C1 (stereo not drawn) | -19% |
| C[C@H]1CN([C@@H](C)CO)C(=O)CCCn2cc(nn2)CO[C@@H]1CN(C)S(=O)(=O)c1ccc(-n2cccn2)cc1 | 12.7% |
| Cc1nc2nc[nH]n2c(=O)c1C/C=C/c1ccccc1 | 1.17% |
| C[C@H]1CN([C@@H](C)CO)C(=O)CCCn2cc(nn2)CO[C@@H]1CN(C)S(=O)(=O)c1cccc(C#N)c1 | -15.1% |
| CC1CCc2[nH]c3ccc(C(=O)N(C)CC(=O)Nc4cccc(F)c4)cc3c2C1 (stereo not drawn) | 2.89% |
| Cc1cc(C)cc(C(=O)NCC(=O)OCC(=O)N2CCCCC2)c1 | -9.23% |
| COc1cccc(NC(=O)CN2CCN(CC(=O)Nc3ccccc3Cl)CC2)c1 | 19.7% |
| Cc1ccc(C(C)C)cc1OCC(=O)Nc1ccccc1N1CCCC1 | -18.3% |
| COc1ccc(S(=O)(=O)N2CCN(CC(=O)N3CCNC3=O)CC2)cc1OC | -3.77% |
| CCc1cc(C(=O)c2ccc(OC)cc2)c(NC(=O)CN2CCN(C)CC2)s1 | -79.3% (active) |
| O=C1c2ccccc2C(O)N1Cc1ccccc1Cl (stereo not drawn) | 23.3% |
| CCCS(=O)(=O)N1CCC(CCOc2ccccc2)(C(=O)OCC)CC1 | 9.17% |
| COc1ccc2oc(C(=O)NCc3ccco3)c(C)c2c1 | 26.9% |

| SMILES | activity change |
| --- | --- |
| CC(C)NC(=O)Nc1ccc2c(c1)C(=O)N([C@H](C)CO)C[C@H](C)[C@@H](CN(C)Cc1ccc(C(F)(F)F)cc1)OCCCC[C@@H](C)O2 | -10.8% |
| O=C1CN(C(=O)COc2c(Cl)cccc2Cl)c2ccccc2N1 | -143% (active) |
| Cc1ccc(S(=O)(=O)NCCN2CCOCC2)cc1C | -76.1% (active) |
| C[C@@H]1CN([C@@H](C)CO)C(=O)CCCn2cc(nn2)CO[C@H]1CN(C)S(=O)(=O)c1ccc(-n2cccn2)cc1 | -21.9% |
| COc1cccc(CC2(CO)CCCN(Cc3nc(-c4cccs4)oc3C)C2)c1 (stereo not drawn) | -11.7% |
| Cc1ccc(Nc2nc(N)nc(CN3CCN(Cc4ccccc4)CC3)n2)cc1Cl | -75.8% (active) |
| O=S(=O)([N-]c1nc2ccccc2nc1-[n+]1ccc(Cc2ccccc2)cc1)c1ccc(Br)s1 | 8.23% |
| CC1(C)CC(=O)C=C(c2ccc(COC(=O)c3cc(F)cc(F)c3)cc2)C1=O | -3.02% |
| O=C(Nc1cccc(C(=O)O)c1)/C(=C\c1ccccc1)NC(=O)c1ccc(Br)o1 | 9.44% |
| COc1ccccc1C(=O)OCC(=O)NCCNC(=O)COC(=O)c1ccccc1OC | -4.76% |
| O=C(NCC(c1cccs1)N1CCOCC1)c1cc(-c2ccccn2)nc2ccccc12 (stereo not drawn) | 0.99% |
| CSc1ncc(C(=O)Nc2ccc(C)cc2C)c(C)n1 | -213% (active) |
| O=S(=O)(c1cccc(C(F)(F)F)c1)N1c2ccccc2-n2cccc2C1c1cccnc1 (stereo not drawn) | -12.2% |
| CCCCNc1nc2ccccc2nc1NS(=O)(=O)c1cccs1 | -1.02% |
| CCc1cc(C(=O)N(CC)CC(=O)Nc2c(F)cccc2F)sc1C | 1.41% |
| O=C(C[C@H]1C[C@@H]2c3cc(NC(=O)C4CCC4)ccc3O[C@@H]2[C@H](CO)O1)NC1CCCCC1 | -22.6% |
| CC1CN(C(=O)CCC(=O)NCc2cccnc2)c2ccccc2O1 (stereo not drawn) | -2.13% |
| COc1ccc(C=C2CCC3C(CCCC34OCCO4)C2=O)cc1 (stereo not drawn) | 7.34% |
| Cn1c(CCN2CCN(c3ccccn3)CC2)nc2cc(NS(=O)(=O)c3ccc(F)cc3)ccc21 | -20.6% |
| CCOc1ccc(C2c3[nH]c4ccccc4c3CCN2Cc2cccn2-c2ncccn2)cc1 (stereo not drawn) | -74.4% (active) |
| Clc1ccc(-c2cc(-c3ccccn3)on2)c(Cl)c1 | -93.1% (active) |
| COc1ccccc1C(=O)NCc1nnc(SC(C)C(=O)Nc2nccs2)n1C (stereo not drawn) | -5.03% |
